In paper PMC10726135, “HNF4α isoforms regulate the circadian balance between carbohydrate and lipid metabolism in the liver” one finds binding signal data, which are given here for 31 sequences.

In all, about 18,000 sequences were measured (“log2 normalized intensity”: median about 0.36, highest 2% from about 7.3 on). Shown is part of a subset that was picked to be rich in the highest values.

The experiment has as its target T1, HNF4alpha8 (COS-7 nuclear extract) (Homo sapiens, UniProt P41235-5 1-452).
T1 sequence: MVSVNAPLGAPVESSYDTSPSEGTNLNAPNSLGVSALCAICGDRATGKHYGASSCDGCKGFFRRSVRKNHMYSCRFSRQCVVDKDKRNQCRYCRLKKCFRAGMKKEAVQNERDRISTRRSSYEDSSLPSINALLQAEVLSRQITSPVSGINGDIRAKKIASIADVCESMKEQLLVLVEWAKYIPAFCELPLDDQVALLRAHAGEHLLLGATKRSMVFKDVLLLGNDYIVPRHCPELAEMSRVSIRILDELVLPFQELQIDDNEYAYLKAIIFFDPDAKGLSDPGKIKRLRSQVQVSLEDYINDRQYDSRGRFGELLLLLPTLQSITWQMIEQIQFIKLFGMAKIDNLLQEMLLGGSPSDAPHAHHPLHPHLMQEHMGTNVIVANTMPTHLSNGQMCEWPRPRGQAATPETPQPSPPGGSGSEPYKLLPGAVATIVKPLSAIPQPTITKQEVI
As to the kind of experiment: protein-binding microarray; COS-7 nuclear extract on double-stranded Agilent 4x180k PBM; binding buffer, salt, pH and temperature not given in the material; high values mean tight binding. To be noted: chain copies: 2; label: 3' end of strand 1 on the slide; dsDNA, one strand shown. The procedure, abridged:
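COS-7 cells were transiently transfected by CaPO4 with an expression vector for a human HNF4α isoform, and nuclear extracts were prepared from them. The extracts were applied to a custom Agilent SurePrint G3 4x180k array of double-stranded ~60-nt oligonucleotides, with ~44,000 test sequences spotted in quadruplicate. An Agilent G2565CA scanner imaged bound HNF4α at 2-µm resolution. Binding signal is the background-corrected, normalized gProcessedSignal from Agilent software.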
For “GGATGCCCTTTGACCTCTGCTTCCTGCTACGCCTAGGGAGATTAGAGTATCGGTCGA”, the binding signal came to 6.5 log2 normalized intensity. Consider “GTCTTACTGATGGGCAAAGTTTTCAAGAATGCCTAGGGAGATTAGAGTATCGGTCGA”, for which the binding signal stood at 1.24 log2 normalized intensity.

“CACAGACCTGCCTCTCTCTCATGTCTGTACGCCTAGGGAGATTAGAGTATCGGTCGA”: the binding signal is 0.832 log2 normalized intensity. Then “CTGACAAGTATCTCGGTCAAACCTTTGACCGCCTAGGGAGATTAGAGTATCGGTCGA”, with 6.35 log2 normalized intensity. “AAAGGTCACCAGTGAGCCAAGGTACCCTGGGCCTAGGGAGATTAGAGTATCGGTCGA”: the binding signal came to 1.29 log2 normalized intensity. With “CACCTTCTTCCTAGGCAATCCCATGACCTTGCCTAGGGAGATTAGAGTATCGGTCGA” the figure was 3.52 log2 normalized intensity; with “CAGTGAGGATGTGTGCTCGAGGTGGACTTTGCCTAGGGAGATTAGAGTATCGGTCGA”, 7.48 log2 normalized intensity.

Regarding “GCTAAGAGACAGCTCCACAGCTGGACTTTGGCCTAGGGAGATTAGAGTATCGGTCGA”, the binding signal turned out to be 5.9 log2 normalized intensity. Then “ATGACCTTTGACTGAGATGGGAGCAGTGCTGCCTAGGGAGATTAGAGTATCGGTCGA”, with 3.52 log2 normalized intensity; and “GACATCTGGAAATGTTTGTAGGGACTTTGAGCCTAGGGAGATTAGAGTATCGGTCGA”, with 5.1 log2 normalized intensity; and “GACATGCAGTATGGGGACTTTGGACTCCTGGCCTAGGGAGATTAGAGTATCGGTCGA”, with 8.41 log2 normalized intensity.

Take “GGGTAACTGACCTTGTTGCCCACCCCCCAAGCCTAGGGAGATTAGAGTATCGGTCGA”: the binding signal is 5.8 log2 normalized intensity. Take “GTGCTTGGACCTGCTCTGTTTTCTTTCGGTGCCTAGGGAGATTAGAGTATCGGTCGA”: the binding signal amounted to 1.24 log2 normalized intensity. Then “TTTATTTGAAGAAATGGTGGACTTTGTAGCGCCTAGGGAGATTAGAGTATCGGTCGA”, with 6.52 log2 normalized intensity; and “AAGGACAAAGGTCATGTTTTCAAACAATGAGCCTAGGGAGATTAGAGTATCGGTCGA”, with 5.49 log2 normalized intensity. With “AAATACCCTCTTTAGGGTAGCCTGGGTTAAGCCTAGGGAGATTAGAGTATCGGTCGA”, the binding signal was 0.844 log2 normalized intensity.

Take “GGCTCCCTGGGGTTAAAATGTTTACTGAAGGCCTAGGGAGATTAGAGTATCGGTCGA”: the binding signal was 0.937 log2 normalized intensity. Then “CAGCTTTGAAGTGCTTCCTGTGTATTTCTTGCCTAGGGAGATTAGAGTATCGGTCGA”, with 1.27 log2 normalized intensity. With “GAGGGTGGGTTCAAAGGTCAGAAAAAGCTGGCCTAGGGAGATTAGAGTATCGGTCGA”, the binding signal came to 7.27 log2 normalized intensity.

Turning to “TCCAGAATTGTGTGGTTATCTGTTGGGGAAGCCTAGGGAGATTAGAGTATCGGTCGA”, the binding signal was 2.14 log2 normalized intensity. With “CACTTGTAGGCCTGTGTGCATGGAGTGCACGCCTAGGGAGATTAGAGTATCGGTCGA”, the binding signal amounted to 0.798 log2 normalized intensity. Consider “TTTTAAATACCTTTTTGGGACTGATAACTTGCCTAGGGAGATTAGAGTATCGGTCGA”, for which the binding signal turned out to be 1.23 log2 normalized intensity. With “ACACAGGACTTGATCCAGGGCAAAGGTCATGCCTAGGGAGATTAGAGTATCGGTCGA” the figure was 7.91 log2 normalized intensity; with “GGTCCTAAGACTAACCTTTGACCATCCACGGCCTAGGGAGATTAGAGTATCGGTCGA”, 6.44 log2 normalized intensity. As to “CTTTCTTTGTCTGTGTAGACTCATCTGGTGGCCTAGGGAGATTAGAGTATCGGTCGA”, the binding signal was found to be 1.89 log2 normalized intensity.

Take “AAGAGCTGAGGAAGTGCTGACCTTTGGTCTGCCTAGGGAGATTAGAGTATCGGTCGA”: the binding signal turned out to be 7.88 log2 normalized intensity. With “GGGTCATGGAGCTGGAGGGCAAAGGTCAGAGCCTAGGGAGATTAGAGTATCGGTCGA” the figure was 8.54 log2 normalized intensity; with “TGATAAGATTTATCTCTCCAAGGTACTGTGGCCTAGGGAGATTAGAGTATCGGTCGA”, 0.189 log2 normalized intensity; with “TCCTTTTCTTTCACATACAAAATTTACTTTGCCTAGGGAGATTAGAGTATCGGTCGA”, 1.75 log2 normalized intensity. On to “CTTATCAGCAGCTGGGGTGACTGATTGGAGGCCTAGGGAGATTAGAGTATCGGTCGA”, for which the binding signal came to 0.845 log2 normalized intensity. Regarding “GTAACCTTTGCCCCCCAAGTTGAAGCCATCGCCTAGGGAGATTAGAGTATCGGTCGA”, the binding signal is 5.74 log2 normalized intensity.
